Here are results for eight compounds from PubChem BioAssay (NCATS).

“And” between values parts separate entries of the source, which are not always exact repeats. Identical values can stand only once. Values without a mark were called inactive. Results filed as inconclusive are left out. The source made the active and inactive calls. Unless noted, the call rests on the fitted dose curve; in most records, active means well fitted curve in the direction sought with a large enough effect; inconclusive means small, poorly fitted or top-dose-only effect, or another doubt; inactive means no such curve, though single readings can be large; an effect the other way counts as inactive or inconclusive. Bounds are passed on as bounds.

The nature of assay [1]: AP1 Signaling Pathway (AID 357; active means well fitted curve in either direction with a large enough effect, not every such curve was filed as active;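 further: ME-180 reporter cells stimulated with EGF at its EC50 level; on the % scale 0 is the no-effect control and ±100 the full control effect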). Particulars: ME-180 AP-1-bla reporter, EGF-induced, beta-lactamase ratio, 5 h; at 17.2 µM (top of the series). Summed up:
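Read-out was the 460nm/530nm emission ratio (excitation 405nm) after CCF4 loading for 2.5 hours at room temperature. Cells carried an AP-1-driven beta-lactamase reporter, were stimulated with EC50 EGF plus compound for 5 hours, and AC50 values came from titrations.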

The nature of assay [2]: Stat Signaling Pathway (AID 446; active means well fitted curve in either direction with a large enough effect, not every such curve was filed as active;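 further: ME-180 cervical cancer cells given 40 pM IL-6 alongside compound; SIE-controlled beta-lactamase reporter measured as 460/530 nm FRET emission ratio; on the % scale 0 is the no-effect control and ±100 the full control effect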). Particulars: ME-180 (cervical carcinoma) SIE beta-lactamase reporter, IL-6 stimulated, 5 h; at 17.2 µM (top of the series). Summed up:
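Overnight-plated ME-180 cells bearing a STAT Inducible Element beta-lactamase reporter; 5 h co-exposure to compound and 40 pM IL-6; values normalized to 300 pM IL-6 and 125 nM JAK inhibitor controls.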

Assay [3] has as its target Mitogen-activated protein kinase 10 (Mus musculus) (UniProt Q61831). The assay is described as follows: JNK3 AlphaScreen Assay (AID 530; active means well fitted curve in either direction with a large enough effect, not every such curve was filed as active;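 further: kinase came from lysate of stimulated human HepG2 cells; signal reports phosphorylation of biotinylated GST-cJun 1-79 at Ser73 with 10 µM ATP; on the % scale 0 is the no-effect control and ±100 the full control effect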). Conditions: JNK3 lysate, c-Jun phosphorylation; series mostly up to 25.6 µM. Put shortly:
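Activity was read by AlphaScreen after JNK3-containing HepG2 lysate (cytokine pre-activated) phosphorylated biotinylated GST-cJun with 10 uM ATP at room temperature. Phospho-Ser73 cJun antibody with Protein-A acceptor beads provided detection.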

The target in assay [4] is Cytochrome P450 1A2 (Homo sapiens) (UniProt P05177). The assay is described as follows: p450-cyp1a2 (AID 410; calls by dose curve; further: potency means the concentration at half of the fitted maximal effect;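 on activity change, negative = inhibition: -100% = full effect of reference inhibitor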). Conditions: recombinant CYP1A2, luciferin-ME demethylation, luminescence; series mostly up to 25.6 µM. Summed up:
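O-Demethylation of luciferin 6' methyl ether by human CYP1A2 is monitored as luciferase luminescence. Substrate sits at Km (100uM); enzyme is 20nM. Values are scaled to 57 uM furafylline as maximal inhibition.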

For assay [5], the target named is Glucocorticoid receptor (Homo sapiens) (UniProt P04150). Kind of assay: GR-GFP Redistribution (AID 450;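 active means compounds whose dose series gives a full or clear partial fitted curve of increased nuclear translocation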; further: potency means the concentration at half of the fitted maximal effect). Particulars: U2OS GR-GFP nuclear translocation, laser cytometry, 2 h.
Assay [6] shares this target. The assay is described as follows: GR-EFC Redistribution (AID 451; calls by dose curve; further: potency means the concentration at half of the fitted maximal effect). Conditions: CHO-K1 GR-EFC translocation, beta-gal luminescence, 2 h. Summed up:
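CHO-K1 cells expressing nuclear EA and GR-ED fragments of b-gal; compounds titrated up to 46 uM final, 2 h at 37 C. GR nuclear translocation read as complemented b-gal luminescence after 1 h RT detection.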

A short description of assay [7]: Cell Viability - BJ (AID 421; calls by dose curve;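 further: potency means the concentration at half of the fitted maximal effect; cells exposed to compound for 40 hours at 37 °C before readout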). Particulars: BJ fibroblast viability, qHTS. Summed up:
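Quantitative HTS: ATP depletion in BJ cells after 40 hr compound exposure in complete culture medium, detected with CellTiter-Glo; AC50 from standard Hill fits.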

The nature of assay [8]: Cell Viability - Hek293 (AID 427;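 active means compounds whose dose-response curve shows a full or clear partial loss of cell viability, called from curve shape rather than a numeric limit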;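 further: potency means the concentration at half of the fitted maximal effect; cells exposed to compound for 40 hours at 37 °C before reading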). Particulars: qHTS. Put shortly: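 AC50 values derive from Hill-modelled concentration-response of ATP-based luminescence, normalized between DMSO-only and 100 uM tamoxifen controls. Cells were exposed in complete culture medium for 40 hr at 37 °C before detection.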
Assay [9] is described as follows: Cell Viability - HepG2 (AID 433; calls by dose curve;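 further: potency means the concentration at half of the fitted maximal effect; potency for ATP loss meaning cytotoxicity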). Conditions: qHTS. Put shortly: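 In this qHTS format, a 40 h, 37 °C compound incubation of HepG2 cells in complete medium precedes a 20 min CellTiter-Glo step at room temperature. Tamoxifen and doxorubicin serve as positive controls; Hill-equation fits yield AC50.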
On the technique in general: In qHTS, concentration-response curves come from the screen itself.

Assay [10] can be described thus: Cell Viability - MRC5 (AID 434; calls by dose curve;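 further: potency means the concentration at half of the fitted maximal effect; potency reflects cytotoxicity seen as loss of intracellular ATP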). Particulars: MRC5 lung fibroblast viability, qHTS. Summed up:
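ATP luminescence read-out (CellTiter-Glo, 20 min RT) after 40 hr, 37 °C compound exposure of 1500 MRC5 cells/well. Data normalized to DMSO (basal) and 100 uM tamoxifen (100% inhibition); AC50 from standard Hill equation.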

Assay [11] in a line: Cell Viability - SK-N-SH (AID 435; calls by dose curve;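 further: potency means the concentration at half of the fitted maximal effect; compound exposure lasted 40 h at 37 °C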). Particulars: SK-N-SH neuroblastoma cell viability qHTS. Put shortly:
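Human neuroblastoma line, 40 h exposure at 37 °C, ATP quantified via luciferase luminescence; DMSO and 100 uM tamoxifen define 0 and 100% inhibition for AC50 fitting.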

Assay [12] in a line: Cell Viability - N2a (AID 540). Further: nearly all actives have a fitted effect of over 45% in size. Further: potency means the concentration at half of the fitted maximal effect.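 On activity change, negative = cytotoxicity: plate controls were DMSO alone for no effect and tamoxifen control for full effect.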 Conditions: N2a mouse neuroblastoma cell viability; activity change, negative = cytotoxicity: at 92.2 µM (top of the series). Put shortly:
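Cytotoxicity was scored as loss of cellular ATP in N2a cells, a mouse neuroblastoma line. Compounds are applied in a qHTS concentration series for 40 hr at 37 °C.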

Assay [13] is described as follows: Cell Viability - HUV-EC-C (AID 542). Further: nearly all actives have a fitted effect of over 35% in size. Further: potency means the concentration at half of the fitted maximal effect. On activity change, negative = cytotoxicity: on the % scale 0 is the no-effect control and ±100 the full control effect. Conditions: HUV-EC-C endothelial cell viability, qHTS; series mostly up to 92.2 µM. Summed up:
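Cells were seeded at 1000 per well and incubated 5 hr at 37 °C before compound addition. After 40 hr at 37 °C, CellTiter-Glo reagent was added for 20 min and luminescence read. AC50 values came from Hill-equation modelling.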

Assay [14] in a line: Cell Viability - H-4-II-E (AID 543). Further: nearly all actives have a fitted effect of over 35% in size. Further: potency means the concentration at half of the fitted maximal effect. Conditions: H-4-II-E rat hepatoma viability; series mostly up to 92.2 µM. Put shortly:
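Cells seeded at 1500 per well and rested 5 hr; compounds added; 40 hr incubation at 37 °C; CellTiter-Glo added, 20 min at room temperature; luminescence read. Hill-equation fits gave AC50.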

A short description of assay [15]: Cell Viability - Renal Proximal Tubule (AID 545).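 Further: 0% = DMSO only and -100% = 100 µM tamoxifen; nearly all actives have a fitted effect of over 40% in size.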 Particulars: renal proximal tubule cells viability, primary cells of rat origin; activity change, negative = cytotoxicity: at 91.7 µM (top of the series). Summed up: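 In this qHTS format, normal rat kidney-derived proximal tubule cells in complete culture medium receive compound titrations, then sit 40 hours at 37 °C before luciferase-based ATP quantitation; potency is reported as AC50 from concentration-response curves.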

Assay [16] can be described thus: Cell Viability - Jurkat (AID 426;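 active means dose-dependent loss of cell ATP signal giving a full or clear fitted curve, ranked by lower potency value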; further: potency means the concentration at half of the fitted maximal effect). Conditions: qHTS. Summed up: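 Cells of the human T-cell leukemia line Jurkat (E6-1) are seeded at 5000 per well, treated with compound across a concentration range for 40 hours at 37 °C, then lysed with CellTiter-Glo; luminescence reports ATP.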
Assay [17] is described as follows: Cell Viability - NIH 3T3 (AID 541). Further: nearly all actives have a fitted effect of over 25% in size. Further: potency means the concentration at half of the fitted maximal effect.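 On activity change, negative = cytotoxicity: plate controls were DMSO alone for no effect and tamoxifen positive control for full effect.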 Particulars: NIH 3T3 cell viability, qHTS; activity change, negative = cytotoxicity: at 92.2 µM (top of the series). Summed up:
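Cells seeded at 1000/well, rested 5 hr at 37 °C, then dosed and incubated 40 hr at 37 °C. CellTiter-Glo added, 20 min room temperature, luminescence read. AC50 by Hill fit.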

Assay [18] is described as follows: Cell Viability - SH-SY5Y (AID 544).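 Further: 0% = DMSO alone and -100% = 100 µM tamoxifen; nearly all actives have a fitted effect of over 55% in size.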 Particulars: SH-SY5Y neuroblastoma cell viability; viability change, negative = cytotoxic: at 92.2 µM (top of the series). Put shortly: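 Cells were plated at 1500 per well and allowed 5 hr at 37 °C. Compounds were added across a concentration range and incubated 40 hr at 37 °C. CellTiter-Glo was added for 20 min at room temperature before luminescence reading.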

Chain of Glucocorticoid receptor (Homo sapiens) (P04150 whole entry, looked up): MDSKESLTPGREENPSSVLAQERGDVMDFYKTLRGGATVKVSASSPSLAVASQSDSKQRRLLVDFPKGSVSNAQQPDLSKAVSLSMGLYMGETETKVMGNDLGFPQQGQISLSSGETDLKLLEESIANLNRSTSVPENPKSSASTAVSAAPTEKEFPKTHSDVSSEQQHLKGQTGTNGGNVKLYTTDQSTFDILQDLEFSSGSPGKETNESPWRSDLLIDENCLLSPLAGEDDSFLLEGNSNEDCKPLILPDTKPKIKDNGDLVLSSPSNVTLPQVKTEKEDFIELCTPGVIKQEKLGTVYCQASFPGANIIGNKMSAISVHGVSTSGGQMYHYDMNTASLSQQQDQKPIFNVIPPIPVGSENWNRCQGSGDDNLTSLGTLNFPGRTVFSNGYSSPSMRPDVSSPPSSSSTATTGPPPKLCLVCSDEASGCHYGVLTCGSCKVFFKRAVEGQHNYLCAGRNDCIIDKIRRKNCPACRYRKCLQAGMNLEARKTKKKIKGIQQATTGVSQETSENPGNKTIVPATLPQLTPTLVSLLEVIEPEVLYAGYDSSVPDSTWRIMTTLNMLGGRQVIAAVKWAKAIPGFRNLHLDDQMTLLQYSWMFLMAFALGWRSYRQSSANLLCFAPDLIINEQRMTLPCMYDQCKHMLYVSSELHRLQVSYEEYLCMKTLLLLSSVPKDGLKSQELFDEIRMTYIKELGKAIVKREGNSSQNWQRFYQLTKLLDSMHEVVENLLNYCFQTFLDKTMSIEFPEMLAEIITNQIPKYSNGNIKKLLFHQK
Chain of Cytochrome P450 1A2 (Homo sapiens) (P05177 whole entry, looked up): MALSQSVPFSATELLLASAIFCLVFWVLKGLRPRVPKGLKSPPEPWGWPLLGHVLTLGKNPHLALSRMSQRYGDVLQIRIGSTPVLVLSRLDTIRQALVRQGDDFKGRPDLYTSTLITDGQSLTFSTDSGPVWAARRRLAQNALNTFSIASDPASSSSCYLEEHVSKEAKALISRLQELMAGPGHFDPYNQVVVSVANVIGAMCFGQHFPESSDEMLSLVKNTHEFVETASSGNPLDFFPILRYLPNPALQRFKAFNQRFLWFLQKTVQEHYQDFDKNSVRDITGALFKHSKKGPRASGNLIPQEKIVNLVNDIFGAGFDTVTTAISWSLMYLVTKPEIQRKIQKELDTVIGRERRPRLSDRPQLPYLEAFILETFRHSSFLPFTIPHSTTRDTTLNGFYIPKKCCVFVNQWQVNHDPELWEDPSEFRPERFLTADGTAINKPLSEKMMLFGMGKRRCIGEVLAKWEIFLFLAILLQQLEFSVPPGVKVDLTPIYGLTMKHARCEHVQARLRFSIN

Consider `CCCCOc1ccc(OCCCN2CCOCC2)cc1`, for which, in [1], the activity change, negative = inhibition is 5.36% and -1.05%. The activity, negative = inhibition in assay [2] was -0.87% and 12.1%. Moreover, the result in assay [3] was inactive.

As to `CC[N+](CC)(CCNC(=O)C(=O)NCC[N+](CC)(CC)Cc1ccccc1Cl)Cc1ccccc1Cl`, the Potency result in assay [4] was “inactive”. Further, in assay [3], the compound was classed as inactive.

Consider `CN(C)CCCOc1nn(Cc2ccccc2)c2ccccc12`, for which, in [1], the activity change, negative = inhibition is 10.8%. The Potency in assay [5] and in assay [6] was over 20.6 µM each time. Besides, in [3], the call was inactive.

Consider `CN(C)/N=N/c1nc[nH]c1C(N)=O`, for which the Potency in assay [7] was over 92 µM; in assay [8] it was over 92 µM; in [9], over 92 µM; in assay [10] it was over 92 µM; in assay [11], over 92 µM; in assay [14], 25.1 µM (active). Also, in assay [3], the call was inactive. The Potency entry in [12] and in assay [13] was “inactive” throughout. In assay [15], the activity change, negative = cytotoxicity is -19.1%.

On to `NC(=NCCCCCCN=C(N)/N=C(\N)Nc1ccc(Cl)cc1)/N=C(\N)Nc1ccc(Cl)cc1`, for which the Potency in [4] was 15.8 µM (active); in [16] it was 42.1 µM (active); in assay [8], 45.6 µM (active); in assay [9], 39.6 µM (active); in assay [10] it was 50 µM (active); in assay [11] it was 46.5 µM (active). For the same compound, the Potency is over 20.6 µM in [5]; over 20.6 µM in assay [6]; 31.6 µM (active) in assay [12]; 31.6 µM (active) in assay [17]; 39.8 µM (active) in assay [13]; 31.6 µM (active) in assay [14]. For the same compound, the activity, negative = inhibition in [2] is -5.46%. Moreover, in [3], the call was inactive. The activity change, negative = cytotoxicity in [15] is -102% (active).

Turning to `Oc1c(I)cc(Cl)c2cccnc12`, the Potency in [10] was 44.2 µM (active); in assay [11] it was 38.6 µM (active); in assay [5] it was over 20.6 µM; in assay [6] it was over 20.6 µM; in assay [12], 31.6 µM (active); in assay [17] it was 5.01 µM (active). The Potency in [13] was 31.6 µM (active); in assay [14], 50.1 µM (active). The viability change, negative = cytotoxic in assay [18] was -84.2% (active).

Regarding `C=CCc1ccc(O)c(OC)c1`, the Potency in assay [7], in assay [16], in [8], in assay [9], in [10] and in [11] was over 92 µM each time. The compound was called inactive in assay [3]. The Potency entry in assay [12], in assay [17], in assay [13], in [14] and in [18] was “inactive” throughout. Besides, the activity change, negative = cytotoxicity in assay [15] was 5.39%.

In the case of `CC(=O)O[C@H]1C[C@@H]2CC[C@@H]3[C@H](CC[C@@]4(C)[C@H]3C[C@H]([N+]3(C)CCCCC3)[C@@H]4OC(C)=O)[C@@]2(C)C[C@@H]1[N+]1(C)CCCCC1`, the activity change, negative = inhibition in assay [1] was 10.4%. Besides, in assay [5], the Potency was over 20.6 µM.
